Results as given in the supplement of paper PMC11732987, “Enantioselective OTUD7B fragment discovery through chemoproteomics screening and high-throughput optimisation” (Communications Chemistry, 2025).

Columns and labels:
Assay in all cases: log2 ratio of Biotin-Ahx-Ub-VS probe labelling (fragment/DMSO); higher = less target engagement (more negative = stronger competition), active = hit call of the paper (q ≤ 0.05, log2 ratio ≤ -1)
Details in all cases: compound concentration: 200 uM; treatment time: 3 h
USP19 = molecular target: T1, USP19 (UniProt O94966)
T1 sequence (whole entry): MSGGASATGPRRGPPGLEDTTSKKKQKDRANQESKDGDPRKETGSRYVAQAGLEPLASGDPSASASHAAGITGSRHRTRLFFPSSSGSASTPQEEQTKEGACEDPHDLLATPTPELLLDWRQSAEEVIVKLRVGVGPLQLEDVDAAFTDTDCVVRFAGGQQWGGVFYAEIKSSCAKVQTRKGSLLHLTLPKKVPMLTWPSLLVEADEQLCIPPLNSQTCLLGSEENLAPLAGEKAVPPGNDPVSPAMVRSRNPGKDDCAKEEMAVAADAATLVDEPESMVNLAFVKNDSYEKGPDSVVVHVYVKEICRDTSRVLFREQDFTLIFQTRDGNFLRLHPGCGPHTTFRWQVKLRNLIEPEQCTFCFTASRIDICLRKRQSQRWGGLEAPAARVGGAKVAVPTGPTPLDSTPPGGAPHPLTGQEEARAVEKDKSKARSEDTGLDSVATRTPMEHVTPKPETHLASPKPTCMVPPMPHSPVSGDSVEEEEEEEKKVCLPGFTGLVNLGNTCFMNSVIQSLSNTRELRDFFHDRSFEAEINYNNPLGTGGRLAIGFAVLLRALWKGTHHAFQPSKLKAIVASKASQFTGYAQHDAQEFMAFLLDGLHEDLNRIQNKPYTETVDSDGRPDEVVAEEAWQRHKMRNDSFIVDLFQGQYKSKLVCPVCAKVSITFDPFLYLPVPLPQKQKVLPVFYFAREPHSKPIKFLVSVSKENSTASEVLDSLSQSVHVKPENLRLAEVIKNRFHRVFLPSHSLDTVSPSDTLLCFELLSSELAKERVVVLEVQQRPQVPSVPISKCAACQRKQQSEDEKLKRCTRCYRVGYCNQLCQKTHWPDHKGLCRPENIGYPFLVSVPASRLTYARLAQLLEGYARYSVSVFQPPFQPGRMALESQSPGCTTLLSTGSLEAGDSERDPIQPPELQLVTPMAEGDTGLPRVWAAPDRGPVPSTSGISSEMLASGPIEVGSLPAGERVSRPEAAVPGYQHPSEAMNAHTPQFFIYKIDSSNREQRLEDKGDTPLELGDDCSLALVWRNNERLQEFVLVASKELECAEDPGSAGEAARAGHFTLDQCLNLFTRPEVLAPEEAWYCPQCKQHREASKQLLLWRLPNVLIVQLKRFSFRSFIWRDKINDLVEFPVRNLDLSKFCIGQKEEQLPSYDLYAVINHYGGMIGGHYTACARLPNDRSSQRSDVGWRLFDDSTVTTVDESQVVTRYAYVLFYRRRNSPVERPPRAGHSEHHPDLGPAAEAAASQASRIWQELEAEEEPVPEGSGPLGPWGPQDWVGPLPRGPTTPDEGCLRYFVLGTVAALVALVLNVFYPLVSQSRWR
Summary of the method: (§1)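 HEK293T lysate (495 µg per sample, in Tris/CHAPS/IGEPAL buffer with protease inhibitors) was exposed in triplicate for 3 h to fragment at 200 µM or to vehicle, then to Biotin-Ahx-Ub-VS at 0.5 µM final for 1 h. Labelled DUBs were enriched on NeutrAvidin, digested with LysC and trypsin, and analysed by diaPASEF LC-MS/MS. Spectronaut label-free quantities were normalised to the global median, and values are average log2 ratios of fragment over vehicle from an unpaired t-test. Only proteins with ≥2 unique peptides were used.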

USP24 = USP24 (UniProt Q9UPU5)
Summary of the method: as §1

USP25 = molecular target: T2, USP25 (UniProt Q9UHP3)
T2 sequence (whole entry): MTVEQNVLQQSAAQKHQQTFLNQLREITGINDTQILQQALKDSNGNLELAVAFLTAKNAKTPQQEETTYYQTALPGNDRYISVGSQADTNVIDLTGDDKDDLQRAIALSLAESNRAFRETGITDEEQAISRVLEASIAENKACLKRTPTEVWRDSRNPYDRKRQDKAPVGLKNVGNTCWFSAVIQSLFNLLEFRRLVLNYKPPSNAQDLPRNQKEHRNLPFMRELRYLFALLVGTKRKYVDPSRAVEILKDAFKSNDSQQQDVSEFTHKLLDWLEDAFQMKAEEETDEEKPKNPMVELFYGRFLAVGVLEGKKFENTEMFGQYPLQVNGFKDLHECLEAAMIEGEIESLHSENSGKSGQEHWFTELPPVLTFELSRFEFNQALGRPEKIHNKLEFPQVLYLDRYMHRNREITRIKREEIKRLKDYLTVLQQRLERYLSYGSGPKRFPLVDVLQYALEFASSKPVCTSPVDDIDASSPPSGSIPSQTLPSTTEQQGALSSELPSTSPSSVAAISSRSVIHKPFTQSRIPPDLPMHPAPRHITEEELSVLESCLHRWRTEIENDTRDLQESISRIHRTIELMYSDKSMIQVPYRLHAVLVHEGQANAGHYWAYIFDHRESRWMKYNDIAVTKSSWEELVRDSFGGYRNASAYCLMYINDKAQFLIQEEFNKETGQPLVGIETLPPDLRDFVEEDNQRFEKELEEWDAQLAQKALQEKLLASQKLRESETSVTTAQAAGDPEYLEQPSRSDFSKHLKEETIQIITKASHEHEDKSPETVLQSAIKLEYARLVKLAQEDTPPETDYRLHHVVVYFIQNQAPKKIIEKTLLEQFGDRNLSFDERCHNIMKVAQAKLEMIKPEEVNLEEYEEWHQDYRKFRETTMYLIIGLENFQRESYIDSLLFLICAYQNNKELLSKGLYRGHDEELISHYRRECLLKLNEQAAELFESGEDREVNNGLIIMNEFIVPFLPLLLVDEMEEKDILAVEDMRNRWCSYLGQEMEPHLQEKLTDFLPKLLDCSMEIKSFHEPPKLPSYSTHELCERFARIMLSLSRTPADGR
Summary of the method: as §1

USP28 = molecular target: T3, USP28 (UniProt Q96RU2)
T3 sequence (whole entry): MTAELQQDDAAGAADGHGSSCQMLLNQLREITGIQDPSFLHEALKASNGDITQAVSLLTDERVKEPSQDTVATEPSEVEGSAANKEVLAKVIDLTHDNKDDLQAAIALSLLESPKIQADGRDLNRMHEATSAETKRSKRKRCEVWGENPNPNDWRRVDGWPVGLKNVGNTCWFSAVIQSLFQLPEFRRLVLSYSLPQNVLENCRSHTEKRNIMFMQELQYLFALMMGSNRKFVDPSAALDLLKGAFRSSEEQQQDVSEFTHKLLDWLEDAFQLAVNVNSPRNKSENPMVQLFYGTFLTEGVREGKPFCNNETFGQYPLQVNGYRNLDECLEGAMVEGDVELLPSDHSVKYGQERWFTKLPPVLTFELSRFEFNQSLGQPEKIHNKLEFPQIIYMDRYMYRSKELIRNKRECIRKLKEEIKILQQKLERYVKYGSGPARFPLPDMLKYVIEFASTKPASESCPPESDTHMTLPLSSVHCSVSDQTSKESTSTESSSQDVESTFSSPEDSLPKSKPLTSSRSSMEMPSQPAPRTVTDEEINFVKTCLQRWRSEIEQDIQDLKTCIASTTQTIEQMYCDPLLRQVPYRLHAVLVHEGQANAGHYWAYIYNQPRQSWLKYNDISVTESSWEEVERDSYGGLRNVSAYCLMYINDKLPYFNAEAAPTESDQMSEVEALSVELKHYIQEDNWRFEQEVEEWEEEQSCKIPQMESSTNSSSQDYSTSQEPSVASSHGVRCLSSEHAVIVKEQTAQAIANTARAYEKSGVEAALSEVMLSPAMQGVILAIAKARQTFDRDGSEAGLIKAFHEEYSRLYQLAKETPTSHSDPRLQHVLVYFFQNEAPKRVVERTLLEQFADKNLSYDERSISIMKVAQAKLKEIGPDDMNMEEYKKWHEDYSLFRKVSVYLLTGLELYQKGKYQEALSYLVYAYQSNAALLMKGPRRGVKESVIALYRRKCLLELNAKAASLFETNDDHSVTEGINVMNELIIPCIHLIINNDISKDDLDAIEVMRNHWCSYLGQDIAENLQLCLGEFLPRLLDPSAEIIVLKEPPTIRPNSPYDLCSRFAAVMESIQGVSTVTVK
Summary of the method: as §1

Measured: log2 ratio of Biotin-Ahx-Ub-VS probe labelling

Chain of USP24 (Q9UPU5 whole entry): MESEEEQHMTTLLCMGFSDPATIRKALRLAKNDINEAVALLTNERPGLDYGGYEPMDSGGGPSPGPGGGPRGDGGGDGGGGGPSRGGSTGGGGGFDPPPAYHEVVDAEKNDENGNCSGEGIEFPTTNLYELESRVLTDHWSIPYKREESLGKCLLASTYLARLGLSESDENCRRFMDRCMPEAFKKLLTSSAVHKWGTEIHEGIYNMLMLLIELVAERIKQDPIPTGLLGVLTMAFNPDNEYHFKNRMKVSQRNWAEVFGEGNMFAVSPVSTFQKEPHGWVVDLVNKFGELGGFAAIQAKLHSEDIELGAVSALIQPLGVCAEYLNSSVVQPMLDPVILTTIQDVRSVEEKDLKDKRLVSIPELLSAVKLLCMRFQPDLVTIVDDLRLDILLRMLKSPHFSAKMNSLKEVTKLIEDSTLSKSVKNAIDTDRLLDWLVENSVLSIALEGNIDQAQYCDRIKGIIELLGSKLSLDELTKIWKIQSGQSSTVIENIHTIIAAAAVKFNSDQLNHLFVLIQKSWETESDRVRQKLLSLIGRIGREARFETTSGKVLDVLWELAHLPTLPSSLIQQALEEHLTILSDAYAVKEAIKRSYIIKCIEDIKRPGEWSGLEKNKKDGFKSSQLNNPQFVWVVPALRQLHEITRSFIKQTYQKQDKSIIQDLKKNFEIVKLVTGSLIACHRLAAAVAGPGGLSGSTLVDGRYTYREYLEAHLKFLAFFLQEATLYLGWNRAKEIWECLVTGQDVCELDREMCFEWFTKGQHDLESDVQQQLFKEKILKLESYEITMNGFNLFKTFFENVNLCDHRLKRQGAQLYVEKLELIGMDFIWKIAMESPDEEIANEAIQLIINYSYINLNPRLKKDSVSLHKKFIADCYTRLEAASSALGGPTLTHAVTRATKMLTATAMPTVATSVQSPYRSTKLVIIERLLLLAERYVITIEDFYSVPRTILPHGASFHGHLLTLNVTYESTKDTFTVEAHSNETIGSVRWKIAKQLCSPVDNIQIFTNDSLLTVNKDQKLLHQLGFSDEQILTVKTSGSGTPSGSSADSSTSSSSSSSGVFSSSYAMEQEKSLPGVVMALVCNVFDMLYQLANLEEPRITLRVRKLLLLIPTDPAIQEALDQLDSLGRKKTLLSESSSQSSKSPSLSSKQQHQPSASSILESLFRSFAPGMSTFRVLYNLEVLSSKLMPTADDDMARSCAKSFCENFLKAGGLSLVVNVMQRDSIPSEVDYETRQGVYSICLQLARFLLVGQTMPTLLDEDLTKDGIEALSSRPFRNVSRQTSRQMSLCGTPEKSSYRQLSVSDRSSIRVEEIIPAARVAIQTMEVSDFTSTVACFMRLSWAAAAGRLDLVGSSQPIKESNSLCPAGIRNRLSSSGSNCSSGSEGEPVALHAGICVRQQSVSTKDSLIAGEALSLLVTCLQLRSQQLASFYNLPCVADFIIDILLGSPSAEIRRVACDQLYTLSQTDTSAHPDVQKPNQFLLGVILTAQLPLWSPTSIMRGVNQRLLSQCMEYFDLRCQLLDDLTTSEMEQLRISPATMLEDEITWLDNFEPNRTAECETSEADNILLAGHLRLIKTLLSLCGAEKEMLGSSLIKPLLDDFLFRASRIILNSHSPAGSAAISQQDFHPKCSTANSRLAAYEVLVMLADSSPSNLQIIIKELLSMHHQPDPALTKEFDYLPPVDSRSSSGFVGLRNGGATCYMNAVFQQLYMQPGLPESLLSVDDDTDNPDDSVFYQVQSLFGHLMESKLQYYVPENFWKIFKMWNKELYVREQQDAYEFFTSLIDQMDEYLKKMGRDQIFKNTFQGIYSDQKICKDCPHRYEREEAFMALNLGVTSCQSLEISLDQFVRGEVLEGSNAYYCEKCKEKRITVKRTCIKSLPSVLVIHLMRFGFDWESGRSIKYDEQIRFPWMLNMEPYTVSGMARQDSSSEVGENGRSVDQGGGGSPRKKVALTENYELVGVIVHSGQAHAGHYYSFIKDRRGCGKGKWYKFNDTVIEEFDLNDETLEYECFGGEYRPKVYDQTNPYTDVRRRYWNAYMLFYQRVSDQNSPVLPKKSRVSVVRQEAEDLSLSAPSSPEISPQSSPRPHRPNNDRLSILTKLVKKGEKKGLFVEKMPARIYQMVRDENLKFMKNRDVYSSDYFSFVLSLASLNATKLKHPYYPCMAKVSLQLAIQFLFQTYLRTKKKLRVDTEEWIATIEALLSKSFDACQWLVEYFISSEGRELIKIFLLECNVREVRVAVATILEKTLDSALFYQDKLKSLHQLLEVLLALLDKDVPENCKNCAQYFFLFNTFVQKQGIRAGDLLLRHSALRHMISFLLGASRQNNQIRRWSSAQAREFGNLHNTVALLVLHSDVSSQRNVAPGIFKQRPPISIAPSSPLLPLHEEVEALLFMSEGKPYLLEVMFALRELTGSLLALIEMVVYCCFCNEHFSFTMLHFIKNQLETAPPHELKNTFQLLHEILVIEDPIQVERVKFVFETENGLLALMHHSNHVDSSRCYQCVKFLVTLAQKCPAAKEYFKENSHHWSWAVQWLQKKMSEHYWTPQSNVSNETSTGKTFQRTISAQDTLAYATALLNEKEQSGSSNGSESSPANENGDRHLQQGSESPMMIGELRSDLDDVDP

CC(NC(=O)CCl)c1ccc2[nH]ncc2c1 (centres undefined)
inactive: USP19 -0.529 | USP24 -0.886 | USP25 -0.509 | USP28 -0.901
